The test system of the assay is Leishmania donovani. Description: Leishmania intramacrophage assay. Type of assay: functional, organism-based. Details: scale not given: in the data most compounds retested in dose-response had high values.

Among all 69,000 compounds or so, about 1,000 (1.4%) showed an effect of 50% or more. The list comes from a sample in which strong results are over-represented; it also holds similar structures and randomly drawn compounds.

`Cc1nc(C2CCNCC2)cc(N2CCOc3ccccc3C2)n1`: the “Percent Effect” value (30.3 µM, […]) was 38.29%.

As to `CCN(C)CC(=O)N1CCC(c2cc(N3CCOCC3)nc(C)n2)CC1`, the “Percent Effect” value (30.3 µM, […]) is recorded as -5.475%.

With `COc1ccc(C(=O)N2CCN(c3cc(CCN)nc(C)n3)CC2)cc1`, the “Percent Effect” value (30.3 µM, […]) is recorded as 0.4639%.

For the compound `Cc1nc(C2CCN(C)CC2)cc(N2CCOc3ccc(Cl)cc3C2)n1`, the “Percent Effect” value (30.3 µM, […]) is reported as 85.22%.

Regarding `Cc1nc(CCN)cc(N2CCC(O)(c3ccccc3)C2)n1` (stereo not given), the “Percent Effect” value (30.3 µM, […]) is 11.63%.

For `Cc1nc(CCN)cc(N2CCC(O)(c3ccc(Cl)cc3)CC2)n1`, the “Percent Effect” value (30.3 µM, […]) came to 77.75%.

Take `Cc1nc(CCN)cc(N2CCOc3ccc(Cl)cc3C2)n1`: the “Percent Effect” value (30.3 µM, […]) was found to be 63.66%.

As for `Cc1nc(N)nc(N2CCOc3ccc(CO)cc3C2)c1C`, the “Percent Effect” value (30.3 µM, […]) is -5.312%.

As for `Cc1nc(CN)cc(N2CCC(O)(c3ccc(Cl)cc3)CC2)n1`, the “Percent Effect” value (30.3 µM, […]) is on record as -13.57%.

For the compound `COc1cc2nc(NCCNS(C)(=O)=O)cc(C)c2cc1OC`, the “Percent Effect” value (30.3 µM, […]) was -28.24%.

On to `O=C(O)C(F)(F)F.O=C(O)C(F)(F)F.c1csc(CN2CCCC3(COCCN(Cc4c[nH]nn4)C3)C2)c1` (stereo not given), for which the “Percent Effect” value (30.3 µM, […]) stood at 14.23%.

For the compound `Cc1ccccc1C1(C(=O)N2CCOC(C)C2)CCOCC1` (stereo not given), for the setting “30.3 µM, […]”, the “Percent Effect” value was -3.571%.

With `Cc1nc(CN(C)C2CCN(Cc3ccc(C(N)=O)cc3)C2)no1` (stereo not given), the “Percent Effect” value (30 µM) stood at 31.74%.

With `Cc1cccc(S(=O)(=O)NC(=O)CN(C)Cc2ccccc2)c1`, the “Percent Effect” value (30.3 µM, […]) was 14.38%.

Take `Cc1ccccc1[C@@H]1CN(Cc2ccc(C(F)(F)F)nc2)C[C@H]1C(=O)O`: where the note is “30.3 µM, […]”, the “Percent Effect” value turned out to be 13.27%.

With `Fc1ccc(OCCNC2CCN(Cc3ccccn3)CC2)c(F)c1`, under “30.3 µM, […]”, the “Percent Effect” value came out at 52.55%.

With `Fc1ccc(OCCNC2CCN(Cc3ccncc3)CC2)c(F)c1`, the “Percent Effect” value (30.3 µM, […]) was found to be 39.31%.

`N#Cc1ccc(NC2CCN(Cc3ccccn3)CC2)c(F)c1`: the “Percent Effect” value (30.3 µM, […]) is reported as -12.41%.

For `CCN1CCN(CC(O)c2ccc(OC(F)(F)F)cc2)CC1` (stereo not given), the “Percent Effect” value (30 µM, 30.03 µM) amounted to 18.61%.

Consider `O=C1CC2(CCN(C(=O)C3CCCCC3)C2)Nc2ccccc2N1` (stereo not given), for which, under “30.3 µM, […]”, the “Percent Effect” value is given as 29.44%.

Regarding `Cc1nc(CO[C@H]2CN(C(=O)c3cnoc3C)[C@@H]3COC[C@H]23)cs1.O=C(O)C(F)(F)F`, the “Percent Effect” value (30.3 µM, […]) is 6.994%.

Turning to `CCOCC(O)CN1CCN(C(=O)c2cc(C)ccc2F)CC1` (stereo not given), the “Percent Effect” value (30 µM) is on record as -8.817%.

With `COCCOCC(=O)NC(C#N)c1cccc(Cl)c1Cl` (stereo not given), the “Percent Effect” value (30.3 µM, […]) is given as -18.55%.

Regarding `CCOCC1c2c(ncn2C(C)C)CCN1C(=O)C1CC1` (stereo not given), where the note is “30.3 µM, […]”, the “Percent Effect” value was 23.55%.

With `O=C(O)C(F)(F)F.c1cncc(-c2ccc3c(c2)C2(CC3)CCN(c3nncs3)CC2)c1`, the “Percent Effect” value (30 µM, 30.03 µM) was 47.88%.

For the compound `CN(C)CC(=O)N1CCC2(CCc3ccc(-c4ccncc4)cc32)CC1.O=C(O)C(F)(F)F.O=C(O)C(F)(F)F`, the “Percent Effect” value (30.3 µM, […]) stood at 33.01%.

As to `c1cc(-c2ccc3c(c2)C2(CC3)CCN(c3nncs3)CC2)ccn1`, the “Percent Effect” value (30.3 µM, […]) was found to be 59.16%.

As to `c1cc(-c2ccc3c(c2)CCC32CCN(c3nncs3)CC2)co1`, the “Percent Effect” value (30.3 µM, […]) is -6.512%.

On to `O=C(O)C(F)(F)F.c1cc(-c2ccc3c(c2)CCC32CCN(c3nncs3)CC2)ccn1`, for which the “Percent Effect” value (30.3 µM, […]) is on record as 73.19%.

For the compound `Cc1ccc2c(c1)C1(CC2)CCN(c2nncs2)CC1`, where the note is “30 µM, 30.03 µM”, the “Percent Effect” value is 8.524%.

The record behind these values is ChEMBL document CHEMBL3988442, “University of Dundee, Small-Polar-MMV Screening Library” (2021).
